PubChem BioAssay AID2417 (National Center for Advancing Translational Sciences (NCATS), 2010)
Out of some 140,000 compounds screened, about 4,300 (3.1%) were called active. About 21% were inconclusive and are not listed.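 How the source made its calls: active means readout at or below -70, meaning at least 70% loss of cells showing the perinucleolar compartment, a nuclear body marking cancer cells; inconclusive means readout between -30 and a set limit; inactive means the rest.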 This excerpt belongs to a sample that is enriched for actives.

test: High Content Assay for Compounds that inhibit the Assembly of the Perinucleolar Compartment; settings: PC3M PTB-GFP, PNC prevalence imaging, 16 h; at 10 µM; hits give low values;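 further: plate controls were DMSO wells for no effect and camptothecin positive control wells for full effect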
Procedure, shortened: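 PC3M cells stably expressing PTB-GFP, 750–1000 cells/well, treated 16 h at 37 °C with compound (23 nl of library stock), in duplicate. After paraformaldehyde fixation and Hoechst stain, imaged at 20x; PNC prevalence scored by image analysis.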

Activity change (PNC), negative = inhibition, inactive:
Cc1csc(=NC(=O)c2ccccc2)n1CCO -9.41%
c1ccc2cc(OCCN3CCCC3)ccc2c1 -15.5%
Cc1nn(Cc2ccc(Cl)cc2)c(Cl)c1/C=N/NC(=O)c1cccnc1 35.8%
CC(=O)NC1=NN(C(C)=O)C(C)(CCS(=O)(=O)c2ccc(Cl)c(Cl)c2)S1 (stereo not drawn) 72.1%
COc1ccc(C(=O)NNS(=O)(=O)c2ccc(C)cc2)cc1 -23.7%
COc1cc(C2C(C(=O)Nc3ccccc3OC)=C(C)Nc3ncnn32)ccc1O (stereo not drawn) 17.6%
O=C(Nn1c(-c2ccc(Cl)cc2)nc2ccccc2c1=O)c1cccnc1Cl 8.85%
Cc1ccnc(N2CCCC(C(=O)Nc3cc(F)ccc3C)C2)n1 (stereo not drawn) -22.4%
CCn1nc(C)c(/C=N/NC(=O)Cc2ccc(Cl)cc2)c1C 49.9%
Cc1cc([N+](=O)[O-])nn1CC(=O)Nc1ccc(Cc2ccncc2)cc1 -5.96%
CCOc1nc(-c2ccc(OC)cc2)ccc1-c1noc(-c2cc(OC)c(OC)c(OC)c2)n1 -17.5%
C/C(CC(=O)Nc1cccc(F)c1)=N\NC(=O)C(=O)NC1CCCCC1 0.469%
O=C(N/N=C/c1coc2ccccc2c1=O)c1cc2ccccc2o1 11%
CN(C)CCNC(=O)Cc1ccc([N+](=O)[O-])cc1 15.1%
CCOC(=O)c1c(C)[nH]c(C(=O)NCc2ccccc2OC)c1C 4.85%
CC(=O)c1c(O)cc2n(c1=O)-c1ccc(Cl)cc1C2(C)C -2.74%
FC(F)(F)c1cc(-c2ccco2)nc(N2CCOCC2)n1 27.9%
Cc1cc(C)n(C(=O)c2ccc(S(=O)(=O)N3CCCC3)cc2)n1 5.75%
O=C(CN1CCN(c2ccc(O)cc2)CC1)Nc1cc(S(=O)(=O)N2CCOCC2)ccc1Cl 32%
COCc1cc(C)nc2sc3c(=O)n(-c4cccc5ccccc45)nnc3c12 0.942%
COc1cc(OC)cc(-c2nc3ccccc3c(=O)n2NC(=O)c2cccnc2Cl)c1 -30%
CC(=O)Nc1ccc(SCC(=O)Nc2ccccc2Oc2ccccc2)cc1 -10.5%
COC(=O)C1=C(C)N(C)C(C)=C(C(=O)OC)C1c1cccc(Br)c1 20%
O=C(CCN1C(=O)c2ccccc2C1=O)NNC(=O)c1ccc(Cl)cc1Cl 53%
O=S(=O)(NCCc1ccncc1)c1ccccc1 50.6%
CCCCOc1ccc(C(=O)NCC(=O)OCC(=O)N2CCN(S(=O)(=O)c3ccc(C)cc3C)CC2)cc1 24.8%
C=CCNC(=O)/C(=C\c1cccc([N+](=O)[O-])c1)NC(=O)c1ccccc1 48.8%
CCn1c(Cc2ccccc2)nnc1SCC(=O)Nc1ccccc1 -27.9%
COc1ccc(-c2csc(NC(=O)COC(=O)c3ccc(Br)o3)n2)cc1 -8.03%
Cc1cc(NC(=O)COC(=O)COc2ccc(Cl)cc2C)c([N+](=O)[O-])cc1C -20.6%
CCCCN1C(=O)CCC(C(=O)O)C1c1ccc(OC)cc1 (stereo not drawn) 36.8%
COc1ccc(-n2nc3c(c2NC(=O)Cc2cccc(C)c2)CS(=O)C3)cc1 (stereo not drawn) 1.65%
Cc1nn(Cc2ccccc2)c(C)c1C(=O)NCCN1C(=O)S/C(=C\c2ccc(F)cc2)C1=O 37%
O=C(O)c1cccc(N=NN2CCCCCC2)c1 12.1%
CS(=O)(=O)N(Cc1ccc(Cl)cc1)c1ccc(C(=O)NCCSCc2ccco2)cc1 22.9%
CC1Cc2ccccc2N1C(=O)CSc1nc2ccccc2o1 (stereo not drawn) 31.3%
COC(=O)c1ccc(NCC(=O)c2ccccc2)cc1 -26.4%
Cc1ccc(Nc2cc(C)nc3c(C)ccc([N+](=O)[O-])c23)cc1 23%
Cc1cc(C(=O)COC(=O)CNC(=O)c2ccc(F)cc2)c(C)n1Cc1ccco1 8.75%
O=c1c2c(ncn1Cc1ccccc1)nc1n2CCC1 -8.18%
C/C(Cc1ccccc1)=N\NC(=O)CNC(=O)c1cccc(Br)c1 19.9%
O=[N+]([O-])c1cc(S(=O)(=O)N2CCCC2)ccc1NN=C1CCCC1 27.5%
COc1ccc(Br)cc1CN(C)CC(=O)Nc1cc(Cl)cc(Cl)c1 5.92%
O=C(CNCCO)NC12CC3CC(CC(C3)C1)C2 20.6%
O=C(CC(=O)N/N=C\c1cccc(Cl)c1Cl)NCc1ccccc1 44.3%
COc1ccc(C(=O)Nc2c(Cl)cc(Cl)cc2C(=O)N2CCC(C)CC2)cc1 -10.7%
Cc1ccc(N2C(=O)C(NC(=O)c3c(F)cccc3F)(C(F)(F)F)C3=C2CC(C)(C)CC3=O)cc1 (stereo not drawn) -6.53%
CCn1c(COc2cccc(OC)c2)nnc1SCC(=O)N1CCOCC1 -11.5%
COc1cc(NS(=O)(=O)c2ccc(N=Cc3c(C)[nH]n(-c4ccccc4)c3=O)cc2)nc(OC)n1 -26.4%

Activity change (PNC), negative = inhibition, active:
O=C(COc1ccc(Cl)cc1)Nc1ccccc1CO -92.3%
COc1ccc(NC(=O)CN2CCN(S(=O)(=O)c3ccc(F)cc3)CC2)cc1Cl -123%
CCNc1nc(NC(C)C)nc(OCCOC(=O)c2ccccc2)n1 -100%
O=C(Nc1cccc2ccccc12)N1CCN(Cc2ccc3c(c2)OCO3)CC1 -95.4%
COc1cccc2c(C)c(C(=O)O)[nH]c12 -100%
CN(CC(=O)Nc1ccc(N2CCOCC2)cc1)CC(=O)Nc1ccccc1[N+](=O)[O-] -100%
COc1ccc(NC(=S)NCC2CCN(c3ccc(OC)cc3)C2)cc1 (stereo not drawn) -116%
CCOc1ccc2[nH]c(=O)c(CN(Cc3nnnn3CCc3ccccc3)CC3CCCO3)cc2c1 (stereo not drawn) -100%
Cc1cc(C(=O)COC(=O)c2cccs2)c(C)n1-c1c(C)n(C)n(-c2ccccc2)c1=O -127%
COc1cc(NC(=O)Nc2ccc(C)cc2)cc([N+](=O)[O-])c1 -87.1%
COc1ccc(NC(=O)c2sccc2SCC#N)cc1 -88.1%
CC1CN(S(=O)(=O)c2ccccc2)C(C)CN1S(=O)(=O)c1ccccc1 (stereo not drawn) -100%
CCn1c(NC(=O)c2nn(C)cc2Br)nc2ccccc21 -114%
O=C(Nc1ccccc1Cl)O/N=C(/c1ccccc1)c1ccccn1 -96.2%
